The results in this text go back to PubChem BioAssay (NCATS).

Results filed as inconclusive are left out. The source made the active and inactive calls. Calls follow the shape of the dose curve; as a rule, active = well fitted curve in the direction sought with a large enough effect; inconclusive = small, poorly fitted or top-dose-only effect, or another doubt; inactive = no such curve, though single readings can be large; an effect the other way counts as inactive or inconclusive.

Test [1] can be described thus: Quantitative High-Throughput drug screen in 47 multiple myeloma cell lines against the NCATS MIPE library collection: INA6_PLB cell viability assay (AID 1918965; also: nearly all actives have a fitted effect of over 55% in size). Summed up: (§1)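 Inhibition of cell viability is measured here. Each line was plated at 500 cells per well, treated with MIPE 4.0 drugs, kept 48 hours at 37C, then assayed for ATP content by CellTiter-Glo luminescence.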

A short description of test [2]: Quantitative High-Throughput drug screen in 47 multiple myeloma cell lines against the NCATS MIPE library collection: H1112_PLB cell viability assay (AID 1918967; also: nearly all actives have a fitted effect of over 30% in size). Summed up: (§2)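 We plated 500 myeloma cells per well, pinned in MIPE 4.0 compounds, and incubated for 48 hours at 37C. ATP was then quantified with CellTiter-Glo, with DMSO and media-only wells defining 100% and 0%.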

A short description of test [3]: Quantitative High-Throughput drug screen in 47 multiple myeloma cell lines against the NCATS MIPE library collection: Karpas25_ECACC cell viability assay (AID 1918968; also: nearly all actives have a fitted effect of over 35% in size). Summed up:
as §2

Test [4] is described as follows: Quantitative High-Throughput drug screen in 47 multiple myeloma cell lines against the NCATS MIPE library collection: KMS12PE_JCRB cell viability assay (AID 1918972). Also: nearly all actives have a fitted effect of over 30% in size. Summed up:
as §1

A short description of test [5]: Quantitative High-Throughput drug screen in 47 multiple myeloma cell lines against the NCATS MIPE library collection: KMS26_JCRB cell viability assay (AID 1918975). Also: nearly all actives have a fitted effect of over 45% in size. Summed up: (§3)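 qHTS of the MIPE 4.0 collection: 500 myeloma cells/well, 48 h drug exposure at 37C in 5% CO2, then CellTiter-Glo for 5 min at room temperature before luminescence reading.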
Test [6] in a line: Quantitative High-Throughput drug screen in 47 multiple myeloma cell lines against the NCATS MIPE library collection: MOLP8_DSMZ cell viability assay (AID 1918977). Also: nearly all actives have a fitted effect of over 45% in size. Summed up: (§4)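 ATP-based luminescence (CellTiter-Glo, 5 min RT incubation) quantified surviving cells following two days' treatment with MIPE 4.0 agents at 37 °C, 5% CO2.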
Test [7] in a line: Quantitative High-Throughput drug screen in 47 multiple myeloma cell lines against the NCATS MIPE library collection: NCIH929_DSMZ cell viability assay (AID 1918978). Also: nearly all actives have a fitted effect of over 35% in size. Summed up: as §4
Test [8] in a line: Quantitative High-Throughput drug screen in 47 multiple myeloma cell lines against the NCATS MIPE library collection: OCIMY1_PLB cell viability assay (AID 1918979). Also: nearly all actives have a fitted effect of over 35% in size. Summed up:
as §4

Test [9] in a line: Quantitative High-Throughput drug screen in 47 multiple myeloma cell lines against the NCATS MIPE library collection: LP1_DSMZ cell viability assay (AID 1918982). Also: nearly all actives have a fitted effect of over 35% in size. In outline:
as §4

Test [10] can be described thus: Quantitative High-Throughput drug screen in 47 multiple myeloma cell lines against the NCATS MIPE library collection: KMS12BM_JCRB cell viability assay (AID 1918971). Also: nearly all actives have a fitted effect of over 35% in size. In outline:
as §3

Test [11] in a line: Quantitative High-Throughput drug screen in 47 multiple myeloma cell lines against the NCATS MIPE library collection: KMS20_JCRB cell viability assay (AID 1918973). Also: nearly all actives have a fitted effect of over 45% in size. Summed up:
as §2

Test [12] is described as follows: Quantitative High-Throughput drug screen in 47 multiple myeloma cell lines against the NCATS MIPE library collection: MMM1_PLB cell viability assay (AID 1918976). Also: nearly all actives have a fitted effect of over 35% in size. Summed up: as §4
Test [13] in a line: Quantitative High-Throughput drug screen in 47 multiple myeloma cell lines against the NCATS MIPE library collection: MM1S_ATCC cell viability assay (AID 1918980). Also: nearly all actives have a fitted effect of over 45% in size. In outline:
as §4

A short description of test [14]: Quantitative High-Throughput drug screen in 47 multiple myeloma cell lines against the NCATS MIPE library collection: MM1R_ATCC cell viability assay (AID 1918981). Also: nearly all actives have a fitted effect of over 35% in size. Summed up:
as §4

Test [15] can be described thus: Quantitative High-Throughput drug screen in 47 multiple myeloma cell lines against the NCATS MIPE library collection: KMS28PE_JCRB cell viability assay (AID 1918983). Also: nearly all actives have a fitted effect of over 35% in size. In outline:
as §4

The nature of test [16]: Quantitative High-Throughput drug screen in 47 multiple myeloma cell lines against the NCATS MIPE library collection: KMS27_JCRB cell viability assay (AID 1918970). Also: nearly all actives have a fitted effect of over 30% in size. In outline: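 KMS27_JCRB myeloma cells, 500 per well, exposed 48 h at 37 C, 5% CO2 to MIPE 4.0 compounds. Viability from ATP by CellTiter-Glo luminescence, normalized to DMSO (100%) and medium-only (0%) wells.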

Test [17] in a line: Quantitative High-Throughput drug screen in 47 multiple myeloma cell lines against the NCATS MIPE library collection: KMS34_JCRB cell viability assay (AID 1918985). Also: nearly all actives have a fitted effect of over 40% in size. Summed up: as §4
Test [18] is described as follows: Quantitative High-Throughput drug screen in 47 multiple myeloma cell lines against the NCATS MIPE library collection: JJN3_DSMZ cell viability assay (AID 1918966; also: nearly all actives have a fitted effect of over 50% in size). Summed up: as §2
The nature of test [19]: Quantitative High-Throughput drug screen in 47 multiple myeloma cell lines against the NCATS MIPE library collection: KMS21BM_JCRB cell viability assay (AID 1918974). The settings on record: ATP luminescence, 48 h; viability: at 45.8 µM (top of the series) unless noted. Summed up: as §2
Test [20] is described as follows: Quantitative High-Throughput drug screen in 47 multiple myeloma cell lines against the NCATS MIPE library collection: L363_DSMZ cell viability assay (AID 1918984). Also: nearly all actives have a fitted effect of over 40% in size. In outline: as §4
Potency is read from the fitted curve at half-maximal effect.

Take `O=C1c2c(O)cc(O)cc2OC(c2ccc(O)c(O)c2)C1O` (stereo not drawn): the Potency entry in test [1], in test [2], in test [3], in test [4], in [5] and in [6] was “inactive” in each case. In addition, the Potency entry in test [7], in [8] and in test [9] was “inactive” throughout.

For the compound `COC(=O)C1=C(C)NC(C)=C(C(=O)OC(C)C)C1c1cccc2nonc12` (stereo not drawn), the Potency was 26.4 µM (active) in test [1]; 3.32 µM (active) in [2]; 5.26 µM (active) in test [3]; 18.7 µM (active) in [10]; 20.9 µM (active) in test [11]; 5.9 µM (active) in test [12]. Moreover, the Potency in [7] was 2.64 µM (active); in test [13], 2.35 µM (active); in [15], 18.7 µM (active). The Potency entry in test [4], in test [5], in test [8], in test [14] and in test [9] was “inactive” each time.

Take `N=C(N=C(N)N)N1CCOCC1`: the Potency result in test [1], in test [2], in test [16], in [4], in test [7] and in [8] was “inactive” each time. Also, the Potency entry in test [9], in test [15] and in test [17] was “inactive” in each case. In addition, the Potency in test [13] is 10.5 µM (active).

`Cc1ccc(Nc2nccc(N(C)c3ccc4c(C)n(C)nc4c3)n2)cc1S(N)(=O)=O`: the Potency in [1] was 3.72 µM (active); in [18] it was 20.9 µM (active); in test [2] it was 16.6 µM (active); in test [3], 16.6 µM (active); in test [16], 20.9 µM (active); in test [10], 18.7 µM (active). The Potency in [4] is 16.6 µM (active); in test [5], 23.5 µM (active).

As for `Cc1ccc(S(=O)(=O)NC(=O)NN2CC3CCCC3C2)cc1` (stereo not drawn), the Potency is 20.9 µM (active) in test [1]; 23.5 µM (active) in [18]; 26.4 µM (active) in test [3]; 26.4 µM (active) in [4]; 20.9 µM (active) in test [13].

For `O=C(O)c1cn(-c2ccc(F)cc2)c2cc(N3CCNCC3)c(F)cc2c1=O`, the Potency result in [1], in test [2], in [3], in test [4], in [5] and in test [7] was “inactive” throughout. For the same compound, the Potency entry in test [8], in test [14], in test [9] and in [15] was “inactive” throughout. The Potency in [10] is 2.35 µM (active); in test [12] it was 11.8 µM (active); in test [13], 20.9 µM (active).

For the compound `Nc1nc(OCc2ccccc2)c2[nH]cnc2n1`, the Potency was 18.7 µM (active) in test [1], 16.6 µM (active) in test [3], 4.69 µM (active) in [19] and 14.8 µM (active) in test [13]. The Potency result in [2], in test [10], in [14], in [9] and in test [15] was “inactive” in each case.

With `CN(C)c1ccc(O)c2c1C[C@H]1C[C@H]3[C@H](N(C)C)C(=O)C(C(N)=O)=C(O)[C@@]3(O)C(=O)C1=C2O`, the Potency is 13.2 µM (active) in test [1]; 20.9 µM (active) in test [18]; 16.6 µM (active) in test [3]; 18.7 µM (active) in test [10]; 13.2 µM (active) in [5]; 18.7 µM (active) in test [12]. Moreover, the Potency in test [6] was 20.9 µM (active); in test [7], 16.6 µM (active); in test [8], 18.7 µM (active); in test [13] it was 3.72 µM (active); in test [14], 16.6 µM (active); in test [15] it was 20.9 µM (active). In addition, the Potency in test [17] was 16.6 µM (active). In [4], the Potency result is “inactive”.

Take `Cc1cccc(CN2CCN(C(c3ccccc3)c3ccc(Cl)cc3)CC2)c1` (stereo not drawn): the Potency was 16.6 µM (active) in test [1]; 23.5 µM (active) in test [18]; 23.5 µM (active) in [2]; 23.5 µM (active) in test [3]; 26.4 µM (active) in [10]; 20.9 µM (active) in [12]. Moreover, the Potency in test [13] was 20.9 µM (active).

Regarding `Clc1ccc(C(Cn2ccnc2)OCc2ccc(Sc3ccccc3)cc2)c(Cl)c1` (stereo not drawn), the Potency in test [1] was 26.4 µM (active); in test [3], 18.7 µM (active); in test [10], 26.4 µM (active); in [4] it was 18.7 µM (active); in [19], 26.4 µM (active); in [12], 23.5 µM (active). Besides, the Potency in test [13] is 18.7 µM (active); in test [14], 26.4 µM (active); in test [9] it was 23.5 µM (active).

Take `Oc1ccc2ccccc2c1SSc1c(O)ccc2ccccc12`: the Potency was 7.43 µM (active) in test [18]; 11.8 µM (active) in [2]; 8.33 µM (active) in test [3]; 18.7 µM (active) in test [16]; 20.9 µM (active) in [4]; 9.35 µM (active) in test [5]. Also, the Potency is 20.9 µM (active) in test [12]; 8.33 µM (active) in test [7]; 20.9 µM (active) in test [8]; 14.8 µM (active) in test [13]; 14.8 µM (active) in test [14]; 23.5 µM (active) in [9]. Besides, the Potency in [17] is 5.9 µM (active).

As to `CCc1nc(N)nc(N)c1-c1ccc(Cl)cc1`, the Potency in test [1] was 10.5 µM (active); in test [13] it was 16.6 µM (active); in test [9] it was 8.33 µM (active). Besides, the Potency entry in [6], in [7] and in [15] was “inactive” each time.

As to `N[C@@H](Cc1cc(I)c(Oc2cc(I)c(O)c(I)c2)c(I)c1)C(=O)O`, the Potency entry in [18], in [2], in [3], in [4], in test [7] and in test [8] was “inactive” in each case. Moreover, the Potency result in test [13], in test [14], in test [15] and in [20] was “inactive” in each case. For the same compound, the Potency in test [12] is 2.96 µM (active).

For the compound `CC1(C)C(=O)N(CCN2CCC(C(=O)c3ccc(F)cc3)CC2)c2ccccc21`, the Potency in [1] is 1.66 µM (active); in [3], 13.2 µM (active); in [4], 10.5 µM (active); in [8] it was 7.43 µM (active); in [13], 20.9 µM (active); in test [14] it was 16.6 µM (active). In addition, the Potency in test [20] is 13.2 µM (active). Moreover, the Potency result in test [15] is “inactive”.

Consider `c1cnc2cc3c(cc2n1)C1CNCC3C1`, for which the Potency result in [1], in test [3], in [10], in test [4], in test [19] and in [5] was “inactive” throughout. The Potency result in test [6], in test [8], in test [14], in test [9], in [15] and in test [17] was “inactive” throughout.

For `CC(C)C[C@H](NC(=O)[C@H](Cc1ccccc1)NC(=O)c1cnccn1)B(O)O`, the Potency in test [18] was 0.0166 µM (active); in [2] it was 0.0132 µM (active); in [3], 0.0074 µM (active); in [10] it was 0.0148 µM (active); in [5], 0.0148 µM (active); in test [12], 0.469 µM (active). The Potency in test [6] was 0.0093 µM (active); in test [8] it was 0.0053 µM (active); in [13], 0.0066 µM (active); in test [14], 0.0047 µM (active); in test [9] it was 0.0118 µM (active); in test [15], 0.0093 µM (active). The Potency in test [17] was 0.0083 µM (active).

Regarding `COc1cc2c(N3CCN(C(=O)Nc4ccc(OC(C)C)cc4)CC3)ncnc2cc1OCCCN1CCCCC1`, the Potency in test [1] is 3.72 µM (active); in test [3] it was 9.35 µM (active); in test [7], 11.8 µM (active); in test [13] it was 26.4 µM (active). In addition, the Potency result in [16] was “inactive”.

As to `C[C@@H](c1ncncc1F)[C@](O)(Cn1cncn1)c1ccc(F)cc1F`, the Potency result in test [1], in test [3], in test [16], in test [4], in [5] and in [6] was “inactive” each time. Also, the Potency result in [8], in test [13], in test [14], in test [9], in test [15] and in test [17] was “inactive” in each case.
